# In the library only some 1.5% were active in any assay of this set; here they are far more common.
# Nrf2 ARE act: activators of Nrf2 (ARE) signaling; 410,000 tested, 0.31% active; AREc32 ARE-luciferase reporter (MCF7-derived line), luminescence, 24 h; Potency, µM (highest dose often 46.1 µM), for the others: at the highest dose activation, actives largely listed as activators; also: potency is read from the fitted curve at half-maximal effect; % of control where 0% means no effect; nearly all actives have a fitted effect of over 65% in size
#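 Luminescent ARE reporter assay in AREc32_Fluc cells: overnight plating at 37 deg C, 24 hr compound incubation, Steady-Glo added, 30 min RT before reading.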
# a7 integrin act: activates integrin-mediated alleviation for muscular dystrophy | alpha7betagal myoblasts, beta-gal FDG fluorescence, 48 h | Potency, µM (titrated, usually from 38.3 µM), inactives show at the top dose activation, most hits filed as activators | 350,000 tested, 0.064% active | AID 624291;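 also: potency is read from the fitted curve at half-maximal effect; 100% = response of the positive control SU9516; nearly all actives have a fitted effect of over 60% in size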
#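 alpha7betagal+/- myoblasts (passage 13, 250/well) treated 48 h at 37C with compounds at 1:260 dilution of DMSO stock. Lysed, then beta-galactosidase activity read as FDG fluorescence (ex 480/em 540) after 30 min, with pre-read for autofluorescence.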
# IL2 activator: activates IL-2 in a cell-based reporter assay; IL-2 activation reporter assay, cell-based qHTS; stimulated with anti-CD3/CD4/CD28 beads; in transgenic mouse T cells; activation, % (series mostly up to about 46 µM); 360,000 tested, 0.065% active; AID 652025; in the data active = activation above about 50%; inconclusive = mostly about 30% to 49%; also: 0% is about no effect
#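 Screening format: compound pinned onto unstimulated transgenic mouse T cells, 60 min incubation, then anti-CD3/anti-CD4/anti-CD28 bead stimulation for 18 hours at 37 degrees C, followed by EGFP and DsRed detection.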
# uPA generation: inhibitors of cell surface uPA generation. cell surface uPA generation assay, qHTS. Potency, µM (titrated, usually from 38.3 µM), without a hit: at the highest dose activity change, negative = inhibition, actives largely listed as inhibitors. 330,000 tested, 0.31% active. AID 540303; active = well fitted inhibition curve with a large enough effect; inconclusive = small, poorly fitted or top-dose-only effect; inactive = no such curve, though single readings can be large or run the other way; tested in mouse RAW 264.7 cells; also: potency is read from the fitted curve at half-maximal effect; % is scaled to controls: 0 for no effect and ±100 for the full control effect; nearly all actives have a fitted effect of over 55% in size
# 12-LOX inh: ALOX12 (human) lipoxygenase inhibition. P18054. purified 12hLO, xylenol orange hydroperoxide absorbance. Potency, µM (series often up to 108 µM), without a hit: at the highest dose activity change, negative = inhibition, hits mostly inhibitors. 580,000 tested, 1.1% active; also: potency is read from the fitted curve at half-maximal effect; % is scaled to controls: 0 for no effect and ±100 for the full control effect
# Target sequence (P18054 whole entry, looked up): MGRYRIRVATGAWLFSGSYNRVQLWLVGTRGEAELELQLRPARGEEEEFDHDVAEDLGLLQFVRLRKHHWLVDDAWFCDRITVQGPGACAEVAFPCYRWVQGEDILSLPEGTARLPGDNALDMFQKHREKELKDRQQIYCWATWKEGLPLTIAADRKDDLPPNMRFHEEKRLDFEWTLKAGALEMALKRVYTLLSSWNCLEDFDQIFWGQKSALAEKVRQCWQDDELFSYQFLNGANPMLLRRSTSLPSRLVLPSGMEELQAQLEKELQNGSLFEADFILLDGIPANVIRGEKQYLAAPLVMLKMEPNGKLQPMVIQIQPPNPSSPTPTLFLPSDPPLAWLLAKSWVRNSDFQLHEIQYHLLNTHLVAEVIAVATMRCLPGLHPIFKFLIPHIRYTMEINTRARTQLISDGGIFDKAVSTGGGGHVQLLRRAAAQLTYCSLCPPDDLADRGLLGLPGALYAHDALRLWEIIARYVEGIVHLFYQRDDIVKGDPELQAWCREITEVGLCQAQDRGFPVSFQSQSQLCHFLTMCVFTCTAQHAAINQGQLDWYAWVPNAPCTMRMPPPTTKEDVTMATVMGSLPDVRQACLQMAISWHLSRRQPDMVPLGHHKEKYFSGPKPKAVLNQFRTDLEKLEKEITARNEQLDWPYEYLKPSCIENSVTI
#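 Purified human 12hLO (150 nM final) in 25 mM Hepes, 0.01% Triton X-100, pH 7.0 was preincubated 15 min at room temperature with compound. Then 40 uM arachidonic acid was added, 30 min. Hydroperoxide was read by Fe-XO absorbance ratio 573/405 nm.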
# Active calls of the source: *; ? = inconclusive; . = not tested or not shown; ! = not active in a repeat; [ ] = remark or other dose. Unless noted, calls follow the shape of the dose curve; as a rule, active = well fitted curve in the direction sought with a large enough effect; inconclusive = small, poorly fitted or top-dose-only effect, or another doubt; inactive = no such curve, though single readings can be large; an effect the other way counts as inactive or inconclusive.
SMILES,Nrf2 ARE act,a7 integrin act,IL2 activator,uPA generation,12-LOX inh
CCOC(=O)c1cc2cc(CC)ccc2[nH]1,.,.,.,.,0.4%
COc1cccc(C(=O)Nc2oc3ccccc3c(=O)c2-c2ccc(Cl)cc2)c1,.,.,.,.,3.3%
CC1(C)CC(=O)C(C(C2=C(O)CC(C)(C)CC2=O)c2ccc(Br)s2)C(=O)C1 (configuration not stated),8.5%,-49.4%,-2.2,-5.9%,15.8µM*
Cc1ccc(N/N=C/c2ccc(Cl)c(Cl)c2)cc1,.,.,.,.,15.8µM*
O=C(CSc1nc2ccccc2s1)N/N=C/c1ccco1,5.01µM*,7.5%,0.7,0.0%,1.6%
c1cncc(CN2CCC(Oc3nccnc3N3CCc4ccccc43)C2)c1 (configuration not stated),.,.,.,.,14.7%
Cc1ccc(Nc2nc(N)c3ccccc3n2)cc1C,-3.0%,?,0.1,7.08µM*,0.0%
Cc1cccc(OCc2n[nH]c(=S)n2-c2ccccc2)c1,0.2%,?,-3.8,-17.7%,35.5µM*
COc1ccc(C(=O)Nc2nc(-c3ccc(Br)s3)ns2)cc1,.,.,.,.,-2.2%
COc1ccc2sc(NC(C)=O)nc2c1,0.5%,17.6%,3.0,-1.9%,?
COc1cccc(NC(=O)CSc2nnc(COc3ccc4c(c3)CCCC4)o2)c1,-1.7%,30.6%,0.7,-3.0%,14.1µM*
FC(F)(F)c1cnc(NNC(=S)Nc2ccc(Cl)cc2)c(Cl)c1,10.3%,-53.4%,-3.0,-11.9%,44.7µM*
O=C(Nc1ccccn1)c1ccc2ccccc2n1,3.16µM*,-24.3%,-2.7,-11.6%,?
COCC(=O)NC1CCC12CCN(C(=O)C1(c3ccccc3)CC1)CC2 (configuration not stated),.,.,.,.,21.1%
O=C(NC1CCCCC1)C1CN(S(=O)(=O)c2cc(F)ccc2F)CC12CCOCC2 (configuration not stated),.,.,.,.,-3.9%
O=C(NCc1ccc(Cl)nc1)c1cnn2c1CN(C(=O)OCc1ccccc1)CC2,.,.,.,.,0.2%[6.33 µM]
O=C1N(Cc2ccc(F)cc2)C[C@H]2CN(Cc3ccc(C(F)(F)F)cc3)CCN12,.,.,.,.,-9.2%[176 µM]
Oc1ccc(C2=Nn3c(nnc3-c3ccco3)SC2)cc1O,6.3%,-17.9%,0.3,-14.7%,7.08µM*
O=C(/C=C/c1cccc(Br)c1)c1ccc[nH]1,.,.,.,.,2.7%
O=c1c(O)cccc2cc(O)c(O)c(O)c12,-0.3%,9.8%,-0.2,?,12.6µM*
CCn1nc(C(=O)N2CCC(C(N)=O)CC2)c2ccccc2c1=O,.,.,.,.,13.2%
Cc1noc(C)c1C(=O)Nc1nc2ccc(S(C)(=O)=O)cc2s1,-0.8%,-24.7%,-2.8,5.01µM*,10.8%
CCOC(=O)c1cc2cc(C(=O)O)ccc2[nH]1,.,.,.,.,15.8µM*
CC(/C=C1\SC(=S)N(NC(=O)c2ccc(C)cc2)C1=O)=C\c1ccccc1,21.9%,-12.2%,2.5,0.4%,.
O=C(CNC(=O)c1cccc(F)c1)N/N=C/c1cc(Br)ccc1OCc1ccccc1,0.2%,10µM*,-4.6,1.8%,2.1%
SMILES,Nrf2 ARE act,a7 integrin act,IL2 activator,uPA generation,12-LOX inh
CS(=O)(=O)n1nc(OC(=O)c2cc(Br)ccc2Cl)cc1N,-0.4%,-0.4%,-2.7,9.7%,-3.5%
Cc1noc(C)c1COc1ccc(C(=O)NNC(=O)c2ccccc2F)cc1,0.3%,-45.1%,0.1,2.82µM*,.
Cc1ccc(CNC2CCc3ccccc32)cc1 (configuration not stated),.,.,.,.,-5.5%
Cc1c(C(=O)N(Cc2nc3ccccc3c(=O)[nH]2)C(C)C)oc2ccccc12,.,.,.,.,-1.6%
COC(=O)C1CCC(=S)N1C(=O)c1ccccc1 (configuration not stated),0.3%,-5.6%,0.4,-12.4%,8.91µM*
COc1cc2cccc(OC)c(=O)c2c(OC)c1OC,0.6%,14.4%,-0.5,0.6%,19.6%
O=[N+]([O-])c1ccccc1C(=Nc1ccccc1)c1c(O)cc(O)cc1O,-0.6%,-14.4%,-1.5,.,44.7µM*
CCN(CC)C(=O)C(C)[C@@H]1CC[C@@]2(C)Cc3sc(NC(=O)C4CC4)nc3[C@@H](C)[C@@H]2[C@H]1O (some centres not stated),.,.,.,.,-0.3%
S=c1[nH]nc(COc2cccc3ccccc23)n1Cc1ccccc1,0.2%,-4.2%,-0.6,3.5%,?
Cc1ccc(OCCn2c(=S)[nH]c3ccccc32)c(C(C)C)c1,-0.5%,-30.4%,-0.4,-15.0%,31.6µM*
COc1ccc(NC(=O)c2cc3ccccn3n2)cc1,-0.5%,11.0%,-3.4,4.47µM*,26.1%
CCCCNc1c(-c2ccc(SC(C)CC)cc2)nc2ccccn12 (configuration not stated),-5.1%,-41.6%,-3.0,2µM*,?
COc1ccc(-n2cc(CN3CCCN(C)CC3)c(-c3cccc(F)c3)n2)cc1,.,.,.,.,9.3%
Cc1ccc(-n2cccc2/C=C2/C(=N)N3C(=NC2=O)SN=C3S(C)(=O)=O)cc1Cl,-0.2%,15.9%,-0.2,-1.6%,14.1µM*
Cc1[nH]c2ccccc2c1C1c2ccccc2C(=O)N1CCC(=O)N1CCN(C)CC1 (configuration not stated),.,.,.,.,-2.2%
CC(=O)Nc1ccc2nc(SCc3ccc(Cl)cc3)sc2c1,.,.,.,.,20µM*
Oc1c(I)cc(I)c2cccnc12,4.2%,.,-0.6,8.7%,31.6µM*!
CN(CC(=O)Nc1ccccc1C(F)(F)F)Cc1c(O)ccc2ccccc12,16.2%,-16.2%,0.3,3.0%,7.08µM*
CCN1CC2(CCC1=O)CCN(Cc1ccc(C(F)(F)F)c(F)c1)CC2,.,.,.,.,-11.1%
Cc1noc(C)c1COc1ccc(C(=O)NNC(=O)c2ccccc2)cc1,-0.2%,-4.7%,-1.9,-12.9%,0.4%
O=C(Nc1ccc2ccccc2c1)c1cccc2ccccc12,6.0%,-15.3%,-0.5,2.4%,3.9%
Cc1ccc(OCCn2c(=S)[nH]c3c(N)ncnc32)cc1,0.8%,2.7%,3.8,3.7%,?
Cc1ccc(-c2csc(N/N=C/c3ccco3)n2)cc1,?,-16.7%,3.8,.,?
O=[N+]([O-])c1cccc(S(=O)(=O)N2CCN(S(=O)(=O)N3CCOCC3)CC2)c1,2.7%,10µM*,0.0,-3.6%,-4.9%
COc1ccc2cc(CN3CCC(OC)CC3)c(-c3cccc(C)c3)nc2c1,.,.,.,.,33.9%
O=C(N[C@@H]1CN(Cc2ccc(F)cc2)C[C@H]1CO)c1ccccc1,.,.,.,.,12.6µM*
CCCn1c(C)cnc1C1CCNC1 (configuration not stated),.,.,.,.,27.4%

# Source: PubChem BioAssay
